# About 83,000 compounds went through this panel and 20% of them were active in at least one assay; those are over-represented in the sample as a whole.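 Assay: single dose, 48 h. Readout: percent growth (0 = no net growth; negative = cell death). Active: <10.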 Active and inactive are the calls of the source.
# Tested on: OVCAR-4 ovarian
# Test: NCI-60 one-dose screen, 48 h (100 = growth as untreated, 0 = no growth, -100 = all killed)
# Conditions: 10 µM unless noted
# Procedure: Growth inhibition of the OVCAR-4 human tumor cell line is measured as a screen for anti-cancer activity. Cells are grown in 96 well plates and exposed to the test compound for 48 hours. Compounds are tested at a single concentration, which is 10^-5 M for most compounds. The reported endpoint is percent growth (GI% or GIPRCNT), where numbers from 0 - 100% represent growth inhibition, and numbers from -100% - 0 represent cell death. For example, a value of 40 represents 60% growth inhibition. A value of 0 means no net growth occurred over the course of the experiment. A value of -40 indicates 40% of cells at the beginning of the experiment died by the end of the experiment. A value of -100 means all cells are dead at the end of the experiment.
# NCI-60 Human Tumor Cell Lines Screen was performed using the standard one-dose NCI protocol, which is described in more detail at https://dtp.cancer.gov/discovery_development/nci-60/default.htm.
# Compounds with GIPRCNT values below 10 were considered active. Activity score was based on GIPRCNT using the following formula: […]
# Score is 0 for GIPRCNT values of 100 or above, 50 for GIPRCNT values of 0, and 100 for GIPRCNT values of -100.
row,Structure (SMILES),growth
1,CC/C=C\C=C/C(=O)N/C=C/CC1Cc2cccc(O)c2C(=O)O1 (stereo not given),80.2% (inactive)
2,COc1ccc(-c2noc(N)c2-c2cc(OC)c3c(c2)OCO3)cc1,91.7% (inactive)
3,COc1ccc2c(c1)C(=O)c1c-2c(OCCN(C)C)nc2cc(OC)ccc12,4.71% (active)
4,C=C(C[C@](O)(C(=O)/C=C/c1ccc(Cl)cc1)C(=O)OC)c1ccccc1,84.4% (inactive)
5,O=C(/C(=C/c1ccc([N+](=O)[O-])cc1)c1ccccc1)c1ccccc1,57.8% (inactive)
6,Clc1ccc2c(Nc3ccc4oc(NCCN5CCCC5)nc4c3)ccnc2c1,85.2% (inactive)
7,O=C(Nc1cccc([N+](=O)[O-])c1)c1cccc(C(=O)Nc2cccc([N+](=O)[O-])c2)c1,56.9% (inactive)
8,Oc1ccc(-c2nn(-c3ccccc3)cc2-c2nc3ccccc3s2)cc1,86.2% (inactive)
9,COc1ccc(/C=C2\COc3ccc(O)c(O)c3C2=O)cc1OC,30.1% (inactive)
10,COc1ccc2[nH]c(-c3ccccc3)cc2c1,81.3% (inactive)
11,COc1ccc(C(=O)COc2cccc(/C=C3\Oc4ccc5ccccc5c4C3=O)c2)cc1,94.9% (inactive)
12,CC[C@H](C)C(=O)O[C@H]1C[C@@H](C)C=C2C=C[C@H](C)[C@H](CC[C@@H]3C[C@@H](O)CC(=O)O3)[C@H]21,111% (inactive)
13,O=C1NC(=O)/C(=C\c2ccccc2)C2=C1CCCC2,91.2% (inactive)
14,CCOc1nc(-c2ccccc2)cc2c(O)c(C(=O)n3nc(C)cc3C)[nH]c(=O)c12,100% (inactive)
15,Clc1cc(Cl)c(OCC#CI)cc1Cl,80% (inactive)
16,OC(Cc1cccnc1)c1ccccc1 (stereo not given),107% (inactive)
17,C[n+]1c2ccccc2c(NC2CCNCC2)c2[nH]c3ccccc3c21,4.1% (active)
18,Cn1cnc([N+](=O)[O-])c1S(=O)(=O)Oc1ccc(Cl)cc1,102% (inactive)
19,O=C(O)C(=O)O,99.8% (inactive)
20,CCC(C)(C)C(=O)O[C@H]1C[C@@H](C)C=C2C=C[C@H](C)[C@H](CC[C@@H]3C[C@@H](O)CC(=O)O3)[C@H]21,86.6% (inactive)

row,Structure (SMILES),growth
1,Cc1cc(O)c2c(c1)C[C@H]1[C@@H]3CC[C@H]4CC(=O)CC[C@]4(C)[C@H]3CC(=O)[C@]21C,109% (inactive)
2,C/C(=N\N1CC(=O)NC1=O)c1ccc([N+](=O)[O-])o1,105% (inactive)
3,NS(=O)(=O)c1ccc(NC2=C(Cl)C(=O)c3ccccc3C2=O)cc1,94.4% (inactive)
4,Cc1nn(-c2ccccc2)c2c1oc(=O)c1cc(Cl)ccc12,113% (inactive)
5,N=c1ccn2c(n1)O[C@@H]1[C@@H](O)[C@H](CO)O[C@@H]12,76.7% (inactive)
6,NC(=O)NN=C(C1CC1)C1CC1,104% (inactive)
7,CN(C)c1ccc(/C=C(\C#N)c2nc3ccccc3c(=O)[nH]2)cc1,29.9% (inactive)
8,COC(=O)CCC1=C(C)C(C)=N/C1=C\c1[nH]c(-c2ccc[nH]2)cc1OC,11.8% (inactive)
9,C[n+]1ccc(Nc2ccc(NC(=O)c3ccc(Nc4cc[n+](C)c5ccc(N)cc45)cc3)cc2)cc1,103% (inactive)
10,Cc1c(C(N)=O)sc2c1c(=O)n(Cc1ccccc1)c1nnc(SCC(=O)Nc3ccc(Cl)cc3)n21,-80.2% (active)
11,COc1cc([C@@H]2c3cc4c(cc3C(O[C@@H]3O[C@@H]5CO[C@@H](c6cccs6)OC5[C@H](O)[C@H]3O)C3COC(=O)[C@@H]32)OCO4)cc(OC)c1O (stereo not given in full),13.8% (inactive)
12,COc1ccc(/C=C/C(=O)Nc2cccnc2Nc2ccc(F)cc2)cc1,91.1% (inactive)
13,S=C(c1ccccc1)N1CCN(c2cccc(Cl)c2)CC1,120% (inactive)
14,O=C1/C(=C/c2ccc([N+](=O)[O-])s2)Oc2ccc(Br)cc21,-75.8% (active)
15,O=C(/C=C/c1cc2ccccc2[nH]c1=O)c1ccc(Cl)cc1,43.8% (inactive)
16,Cc1nn(-c2ccccc2)c(Cl)c1C(CC(=O)c1ccc(Cl)cc1)CC(=O)c1ccc(Cl)cc1,97.8% (inactive)
17,COc1cc2c(cc1OC)C1CCN3C(=O)CCC3N1CC2 (stereo not given),116% (inactive)
18,ClC1=C(Cl)C(Cl)=C(Cl)C1=Cc1ccc(Cl)cc1,75.4% (inactive)
19,CCSc1nnc2n(Cc3ccccc3)c(=O)c3c(C)c(C(N)=O)sc3n12,99.5% (inactive)
20,Cc1cc2c(C#N)n3c(c2cc1C)C(=O)C(c1ccccc1)Oc1ccccc1-3 (stereo not given),22.4% (inactive)
